Consider nine compounds from PubChem BioAssay.

The nature of assay [1]: stimulators of nuclear beta-catenin in C2C12, primary screen, imaging, WNT3A-conditioned medium, mouse C2C12, NPC library (AID 1117326; in the data active means nuclear beta-catenin stimulation mostly above about 4.2%, no sharp cut-off; inactive means mostly below about 10%). To be noted: stronger effect = higher value.
Assay [2] in a line: stimulators of insulin release from INS-1E, primary screen, cell-based, 5 mM glucose, NPC library (AID 1117329). To be noted: rat INS-1E insulin secretion, at 10 µM, stronger effect = higher value.
Assay [3] in a line: growth inhibition of GSK3B-pretreated HCT116 cells – cell-based, CellTiter-Glo, 0.2 to 20 µM (AID 1117336;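 active means compounds lowering colon cancer cell viability after pretreatment blocking the GSK3B kinase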). The conditions noted are these: HCT116 viability after GSK3B inhibitor, at 20 µM, stronger effect = higher value. On the technique in general: In ATP-based viability assays light output follows the ATP content of the culture.
A short description of assay [4]: inhibition of endothelial tube formation, primary screen, imaging, VEGF stimulated, CD31 staining, tube area, NPC library (AID 1117340;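 active means compound that reduces growth-factor-driven endothelial tube area in a mixed cell culture, no cutoff stated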). The conditions noted are these: VEGF-stimulated ADSC/ECFC co-culture, at 10 µM, stronger effect = higher value.
Assay [5] in a line: glucagon-like peptide 1 release enhancers, primary assay, NCI-H716 cell line, NPC library (AID 1117341;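 active means compound raises GLP1 secretion from the human gut endocrine cells, with no numeric limit stated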). The conditions noted are these: NCI-H716 cells, at 10 µM, stronger effect = higher value.
Assay [6] can be described thus: HCT116 colon cancer cell growth inhibition, primary screen, CellTiter-Glo luminescence, NPC library (AID 1117342;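 active means compounds that lower survival of HCT116 colon cancer cells in the luminescence readout, no numeric limit stated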). To be noted: at 20 µM (top of the series).
A short description of assay [7]: CellTiter-Glo luminescent readout of SW480 viability loss, NPC library primary (AID 1117343;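 active means compounds that lower viability of the colon cancer cells in the luminescence readout, with no numeric limit stated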). The conditions noted are these: CellTiter-Glo luminescence; at 20 µM (top of the series).
Assay [8] can be described thus: decreased DLD-1 cellular survival, CellTiter-Glo luminescent readout, NPC compound collection, primary HTS (AID 1117346;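 active means compounds that lower survival of DLD-1 colon cancer cells in the luminescence readout, no cutoff given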). The conditions noted are these: DLD-1 viability, CellTiter-Glo luminescence; at 20 µM (top of the series).
A short description of assay [9]: kinase inhibitors against Plasmodium liver-stage infection, cell-based, known kinase inhibitor set, luminescence, hepatoma host viability (AID 624392; call rule not given here;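 further: infected cells incubated roughly two days before readout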). To be noted: Plasmodium liver stage in hepatoma cells, luciferase luminescence, concentration not given here; liver cell % of control: measured here: host liver cell viability; parasite % of control: stronger effect = lower value.

Assay [10] in a line: modulators of glucocorticoid suppression of NF-kB, cell-based, luciferase, IL-1B stimulus, dexamethasone (AID 624486; call rule not given here;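 on percent of negative control (+Dex): 100% = mean signal of vehicle control wells on the plate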). The conditions noted are these: NF-kB luciferase reporter, IL-1B + dexamethasone, luminescence; percent of negative control (+Dex): actives lie on both sides, concentration not given here; z-score: measured here: IL-1B alone, no Dex. (A reporter such as luciferase makes a cellular process visible.)

Assay [11] deals with Cellular tumor antigen p53 (Homo sapiens) (UniProt P04637). Kind of assay: kinase inhibitors altering GFP-p53 stability in HPV16-positive cells, imaging, known kinase inhibitor set, EGFP/DsRed ratio (AID 1053116; call rule not given here;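 further: cells exposed to compounds for 24 h at 37 °C before reading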). To be noted: stronger effect = higher value; EGFP object count: measured here: GFP-p53 positive objects count.
Assay [12] is described as follows: IRF3 reporter activation in THP-1 macrophages, cell-based, PMA-stimulated THP-1, luminescence (AID 1053176; call rule not given here). The conditions noted are these: PMA-differentiated THP-1, IRF3 reporter luminescence; stronger effect = higher value.

The source made the active and inactive calls.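 How the source made its calls, unless noted: active means compound raises insulin release from rat beta cells at 5 mM glucose, no numeric limit stated; inactive means the rest.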

Sequence of Cellular tumor antigen p53 (Homo sapiens) (P04637 whole entry, looked up): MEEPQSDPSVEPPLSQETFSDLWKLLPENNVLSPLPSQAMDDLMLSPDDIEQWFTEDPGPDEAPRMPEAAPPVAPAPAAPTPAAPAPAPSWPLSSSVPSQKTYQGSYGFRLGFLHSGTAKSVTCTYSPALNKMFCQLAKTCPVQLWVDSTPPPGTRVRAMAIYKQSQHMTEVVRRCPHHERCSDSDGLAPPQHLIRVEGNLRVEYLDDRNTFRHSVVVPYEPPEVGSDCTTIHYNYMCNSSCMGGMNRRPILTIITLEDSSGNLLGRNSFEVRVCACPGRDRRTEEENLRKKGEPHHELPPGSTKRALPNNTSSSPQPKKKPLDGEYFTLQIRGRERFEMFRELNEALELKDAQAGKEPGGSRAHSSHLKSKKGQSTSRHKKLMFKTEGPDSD

As for `CCOC(=O)NC(O)C(Cl)(Cl)Cl` (centres undefined), the nuclear beta-catenin stimulation in assay [1] (at 10 µM) is -0.2% (inactive); in [1] (stimulation, at 2 µM) it was 2.2%. Further, the insulin secretion stimulation in [2] is 0.3% (inactive). The viability decrease in [3] is -4.2% (inactive). Moreover, the tube area decrease in [4] is -20.4% (inactive). Also, the GLP1 secretion stimulation in [5] is 0.8% (inactive). In addition, in [6], the inhibition of viability was -2.5% (inactive). Also, the values for the viability decrease (inhibition) in assay [7] and in [8] were 16.2% (inactive) and 4.55% (inactive), respectively.

Take `Cn1cc(C2=C(c3cn(CCCNC(N)=N[N+](=O)[O-])c4ccccc34)C(=O)NC2=O)c2ccccc21`: in assay [9], the liver cell % of control stood at 106% and the parasite % of control was 62.5% (inactive). For the same compound, in assay [10], the percent of negative control (+Dex) is 102% (inactive) and the z-score was -0.575. Also, in assay [11], the EGFP object count was 2.5 and the EGFP/DsRed ratio was 0.0481 (inactive). Besides, in assay [12], the fraction signal is 0.0015 (inactive).

Consider `CC(=O)O[C@H]1C[C@H](O[C@H]2[C@@H](O)C[C@H](O[C@@H]3[C@@H](O)C[C@H](O[C@H]4CC[C@@]5(C)[C@H](CC[C@@H]6[C@H]5C[C@@H](O)[C@]5(C)[C@@H](C7=CC(=O)OC7)CC[C@]65O)C4)O[C@@H]3C)O[C@@H]2C)O[C@H](C)[C@H]1O[C@@H]1O[C@H](CO)[C@@H](O)[C@H](O)[C@@H]1O`, for which the nuclear beta-catenin stimulation in assay [1] (at 10 µM) is 1.6% (inactive); in assay [1] (stimulation, at 2 µM), 0.9%. Besides, the insulin secretion stimulation in assay [2] is 0.8% (inactive). Also, the viability decrease in assay [3] is 73.3% (active). Further, the tube area decrease in assay [4] is 108% (active). In [5], the GLP1 secretion stimulation was -0.9% (inactive). Also, the inhibition of viability in assay [6] is 46.8% (active). In addition, the viability decrease (inhibition) in assay [7] was 54.2% (active); in [8] it was 55.1% (active).

Turning to `C[N+]1(CCF)[C@@H]2CC[C@H]1CC(OC(=O)C(O)(c1ccccc1)c1ccccc1)C2` (some centres undefined), the nuclear beta-catenin stimulation in assay [1] (at 10 µM) was -2.1% (inactive); in assay [1] (stimulation, at 2 µM), 0.7%. Besides, the insulin secretion stimulation in [2] was -0.1% (inactive). Moreover, the viability decrease in assay [3] was 4.8% (inactive). In assay [4], the tube area decrease was 16.4% (inactive). The GLP1 secretion stimulation in [5] was 4.4% (inactive). In [6], the inhibition of viability is 5.8% (inactive). For the same compound, the values for the viability decrease (inhibition) in assay [7] and in [8] were -2% (active) and -1.5% (inactive), respectively.

In the case of `O=C1c2ccccc2C(=O)C1C(=O)C(c1ccccc1)c1ccccc1`, the nuclear beta-catenin stimulation in assay [1] (at 10 µM) was 0.3% (inactive); in [1] (stimulation, at 2 µM), -0.1%. In addition, the insulin secretion stimulation in assay [2] is -2.2% (inactive). Further, the viability decrease in assay [3] was 91.3% (active). In addition, the tube area decrease in [4] is 78.8% (active). Further, in assay [5], the GLP1 secretion stimulation is -5% (inactive). The inhibition of viability in assay [6] was 44.8% (inactive). For the same compound, the viability decrease (inhibition) in assay [7] was 120% (active); in [8] it was 99.3% (active).

As for `C[C@]12CCC(=O)C=C1C=C[C@@H]1[C@H]2CC[C@@]2(C)[C@@H]1CC[C@@]2(O)CCC(=O)O`, the nuclear beta-catenin stimulation in assay [1] (at 10 µM) is -1.1% (inactive); in assay [1] (stimulation, at 2 µM), 0%. In addition, the insulin secretion stimulation in assay [2] was -2.4% (inactive). Also, the viability decrease in [3] was -15.4% (inactive). Further, in assay [4], the tube area decrease was 2% (inactive). Also, the GLP1 secretion stimulation in assay [5] is 0.9% (inactive). Moreover, the inhibition of viability in assay [6] was 3.7% (inactive). The viability decrease (inhibition) in assay [7] was -2% (inactive); in assay [8], -7.2% (inactive).

For the compound `Cc1c(Cl)c(=O)oc2cc(OP(=O)(OCCCl)OCCCl)ccc12`, the nuclear beta-catenin stimulation in [1] (at 10 µM) was 0.5% (inactive); in assay [1] (stimulation, at 2 µM), 0%. In addition, the insulin secretion stimulation in assay [2] was 4.8% (inactive). The viability decrease in assay [3] is 12.2% (inactive). Moreover, the tube area decrease in assay [4] was 14.4% (inactive). The GLP1 secretion stimulation in assay [5] is -2.3% (inactive). In [6], the inhibition of viability is 35.4% (inactive). For the same compound, the viability decrease (inhibition) in assay [7] was 29.5% (inactive); in [8] it was 0.8% (inactive).

`O=C(CCCCl)c1ccc(F)cc1`: the nuclear beta-catenin stimulation in assay [1] (at 10 µM) was -0.1% (inactive); in [1] (stimulation, at 2 µM), -0.7%. The insulin secretion stimulation in assay [2] was -0.9% (inactive). Also, the viability decrease in assay [3] was -6.5% (inactive). In addition, the tube area decrease in assay [4] is -3.6% (inactive). Further, the GLP1 secretion stimulation in assay [5] was 0.1% (inactive). For the same compound, in [6], the inhibition of viability was 3.2% (inactive). The viability decrease (inhibition) in assay [7] is -14.9% (inactive); in assay [8], 5.8% (inactive).

Take `CC(C(O)c1ccccc1)N(C)C/C=C/c1ccccc1` (centres undefined): the nuclear beta-catenin stimulation in assay [1] (at 10 µM) was 3.5% (inactive); in assay [1] (stimulation, at 2 µM) it was 3.1%. Besides, in [2], the insulin secretion stimulation is 2.4% (inactive). Moreover, in assay [3], the viability decrease is -101% (inactive). Further, in assay [4], the tube area decrease was 54.6% (active). Moreover, the GLP1 secretion stimulation in assay [5] is -3.2% (inactive). The inhibition of viability in [6] is 60.9% (active). Moreover, the viability decrease (inhibition) in [7] is 29.4% (inactive); in assay [8] it was 7.9% (inactive).
